High-throughput results deposited in PubChem BioAssay by National Center for Advancing Translational Sciences (NCATS).
LASV entry inh: Lassa virus entry inhibition; 300,000 compounds, 1.2% hits; AID 540256; Lassa virus pseudotype entry inhibition, cell reporter; Potency, µM (top dose mostly 37.9 µM), without a hit: top-dose activity change, negative = inhibition, usual class: inhibitors; calls by dose curve; tested in HEK293 cells; note: potency is the fitted concentration of half-maximal effect; nearly all actives have a fitted effect of over 50% in size
MARV entry inh: inhibitors of Marburg virus binding or cell entry; Marburg virus pseudotyped entry inhibition, cell reporter; Potency, µM (series often up to 37.8 µM), without a hit: top-dose activity change, negative = inhibition, actives largely listed as inhibitors; 300,000 compounds, 1.8% hits; AID 540276; calls by dose curve; tested in HEK293 cells; note: potency is the fitted concentration of half-maximal effect
VACV Venus inh: vaccinia inhibition (Venus reporter); Potency, µM (titrated, usually from 36.5 µM), inactives show at the top dose activity change, negative = inhibition, most hits filed as inhibitors; Vaccinia virus Venus reporter expression, fluorescence; 330,000 compounds, 0.46% hits; calls by dose curve; tested in A549 cells; note: potency is the fitted concentration of half-maximal effect; nearly all actives have a fitted effect of over 30% in size
Vaccinia mCherry: inhibitors of vaccinia virus infection (mCherry reporter signal); Vaccinia virus mCherry reporter infection, fluorescence; 310,000 compounds, 0.63% hits; Potency, µM (top dose mostly 36.5 µM), for the others: at the highest dose activity change, negative = inhibition, actives largely listed as inhibitors; calls by dose curve; tested in A549 cells; note: potency is the fitted concentration of half-maximal effect; nearly all actives have a fitted effect of over 35% in size
HCMV inh: blocks human cytomegalovirus replication; HFF cells, HCMV-luciferase reporter, 72 h; active compounds read low; activity change, negative = inhibition, % at 57.5 µM; 410,000 compounds, 4.5% hits; AID 1259415; in the data active = activity change below about -60%; inconclusive = no clear call, values can overlap the other calls; inactive = above about -39%
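Compounds were evaluated in HFFs infected with an HCMV luciferase reporter virus (MOI 1 PFU/cell). Luciferase in lysates collected 72 h post infection served as the replication measure.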
FMDV antiviral: antivirals against foot and mouth disease virus; 410,000 compounds, 1.2% hits; FMDV antiviral cell-based qHTS; Potency, µM (highest dose often 57.9 µM), for the others: top-dose activity change, negative = inhibition, hits mostly inhibitors; AID 1159524; calls by dose curve; tested in HEK293T cells; note: read-out not given here; potency is the fitted concentration of half-maximal effect; nearly all actives have a fitted effect of over 45% in size
Starred values were filed as active, the others as inactive; i = inactive; ? = inconclusive; / = no result shown; [ ] = another dose, or the depositor's remark. In the library only some 6.5% were active in any assay of this set; here they are far more common. % is set by controls: 0 for no effect and ±100 for the full control effect.

SMILES | LASV entry inh | MARV entry inh | VACV Venus inh | Vaccinia mCherry | HCMV inh | FMDV antiviral
Cc1ccccc1CNC(=O)C1CCN(c2nnc(C)c3c(C)n(-c4ccccc4)nc23)CC1 | 28%[46.1 µM] | / | -30% | -26% | -2 | -10%
CCOc1ccccc1CN1CCC(Oc2ccc(C(=O)NCc3ccccn3)cc2)CC1 | / | / | / | / | 6 | -21%
Cc1scc(C(=O)NNC(=S)NCC2CCCO2)c1-c1ccccc1 (stereo unspecified) | -2% | ? | -13% | -1% | -62* | -18%
CCCOc1ccc(CNC(=O)C2CCN(C(=O)c3sccc3-n3cccc3)CC2)cc1 | / | -8%[46.1 µM] | -14% | -13% | -34 | -20%
O=C(Nc1nc2c(Cl)cccc2s1)c1ccc(S(=O)(=O)N2CCc3ccccc32)cc1 | ? | / | ? | ? | -29 | ?
COc1cccc(N2CCN(C(=O)C3CCN(S(=O)(=O)c4c(C)noc4/C=C/c4ccccc4F)CC3)CC2)c1 | -3%[46.1 µM] | / | -7%[7.34 µM] | 0%[7.34 µM] | -13 | -18%
O=[N+]([O-])c1ccc(C(c2sc3nc(-c4ccco4)nn3c2O)N2CCC3(CC2)OCCO3)cc1 (stereo unspecified) | 6%[46.1 µM] | / | 10% | 6% | 8 | 7%
Cc1cccc(Cn2nnc3c2C(=O)c2ccccc2C3=O)c1 | ? | ? | / | / | -100* | ?
O=C(/C=C/c1ccccc1Br)c1ccc2c(c1)OCO2 | ? | 13%[46.1 µM] | -14% | i | 1 | -8%
CCOC(=O)CSc1nc(Cc2ccccc2)nc2ccccc12 | -2%[46.1 µM] | 4%[46.1 µM] | -10% | i | -66* | 0%
CCOC(=O)c1c(C)[nH]c(C(=O)COC(=O)CCSc2ccccc2)c1C | 13% | ? | -10% | -9% | 38 | 39%
COC(=O)c1ccc(/C=N/NC(=O)c2ccc3nc[nH]c3c2)cc1 | / | / | / | / | ? | 6%
Cc1nc(CC(=O)N2CCC(n3c(C4CCC4)nc4cccnc43)CC2)cs1 | / | / | -9% | 0% | / | -18%
Cc1cc(NC(=O)CSc2ccc(F)cc2)no1 | / | / | / | / | ? | -12%
Cc1ccc(NC(=O)c2cccc(Oc3ccc([N+](=O)[O-])cc3)c2)c(C(=O)O)c1 | / | / | / | / | 49 | -2%
COc1ccc(Nc2nc(N3CCCC3)nc3ccccc23)c(OC)c1 | 16µM* | ? | 11µM* | ? | ? | /
CCCCN1C(=O)c2ccc(C(=O)Nc3ccc(C)c(S(=O)(=O)N(C)C)c3)cc2C1=O | -28% | ? | -11% | -14% | -28 | 18µM*
O=C(C[n+]1cc(-c2ccccc2)n2c1CCC2)N1c2ccccc2Sc2ccccc21 | 5% | -18% | -8% | -28% | -35 | ?
Cc1ccc(F)cc1C(=O)N1CCCCC1c1cc(C(=O)Nc2ccncc2)no1 (stereo unspecified) | / | / | / | / | -16 | /
Cc1cc(C)cc(NC(=O)Cn2c(=O)n(-c3cc(C)cc(C)c3)c(=O)c3oc4ccccc4c32)c1 | 4%[46.1 µM] | / | -17% | 0% | -61* | -10%
O=C(COc1ccc(-c2ccccc2)cc1)N/N=C/c1ccccc1Br | -6% | 5% | / | / | 8 | -4%
Cc1cccc(N2CCN(C(=O)c3ccc4ccccc4c3)CC2C)c1 (stereo unspecified) | ? | ? | -13% | ? | -40 | 0%
Cc1ccc(NC(=O)CSc2n[nH]c(C)c2[N+](=O)[O-])cc1C | 7% | 2% | -8% | -7% | -69* | -12%
CC1CCCN(S(=O)(=O)c2ccc(C(=O)Nc3ccccc3-c3nc4ccccc4[nH]3)cc2)C1 (stereo unspecified) | 6% | ? | -9% | i | -3 | -9%
Cc1nn(Cc2ccc(Cl)cc2)c(C)c1NC(=O)c1cc(-c2ccc3c(c2)OCO3)on1 | -18% | ? | / | / | -94* | ?
SMILES | LASV entry inh | MARV entry inh | VACV Venus inh | Vaccinia mCherry | HCMV inh | FMDV antiviral
O=C1c2ccc3c4c(ccc(c24)C(=O)N1CCCCO)C(=O)N(CCCCO)C3=O | / | / | / | / | -100* | ?
COc1ccc(OC)c(S(=O)(=O)N2CCc3ccccc32)c1 | 8% | ? | -21% | i | 4 | 14%
C=CC[C@@](C(C)=O)(C(=O)OC)[C@@H](NC(=O)OC)c1ccccc1 | / | -3%[14.2 µM] | / | / | / | /
Cc1ccc(Nc2cc(C)nc(-n3nc(C)cc3C)n2)cc1 | ? | / | -7%[7.34 µM] | -10%[7.34 µM] | -92* | 9%
CC(=O)c1ccc(NC(=O)c2sc(-n3nc(C)c(Cc4ccc5c(c4)OCO5)c3C)nc2C)cc1 | 14%[46.1 µM] | 11%[46.1 µM] | -18% | -20% | 22 | ?
O=C(CSc1nc2c([nH]c3ccccc32)c(=O)n1-c1ccccc1F)Nc1cccc(Cl)c1 | -24%[46.1 µM] | / | -22% | -28% | ? | -19%
O=C(c1cccs1)N1CCCC1 | -17% | 13% | 0% | -3% | 46 | 13%
Cc1nc2sc(C(c3ccc(Cl)cc3)N3CCOCC3)c(O)n2n1 (stereo unspecified) | -17% | -19% | -13% | -17% | -101* | -2%
COc1cccc(OC)c1C(=O)NC(=S)Nc1cccc(NC(=O)c2ccco2)c1 | 13% | ? | -1% | -14% | -61* | -27%
O=C(NC1CCCCCC1)C1CCC(CNS(=O)(=O)c2cccc3cccnc23)CC1 (stereo unspecified) | / | / | -8% | -16% | / | /
CSCCC(NS(=O)(=O)c1ccc(Cl)cc1)C(=O)O (stereo unspecified) | 7%[46.1 µM] | ? | -9% | i | -9 | -8%
O=C(COc1ccc(Br)cc1)Nc1ccc([N+](=O)[O-])cn1 | 4% | 12% | -10% | / | -31 | 8%
COc1ccc(-c2nc3ccccn3c2NCc2ccc3c(c2)OCO3)cc1 | 15% | -8% | -2% | -13% | 43 | 14%
Cn1c(NC(=O)C[n+]2cc(-c3ccc(Cl)cc3)n3c2CCC3)cc(=O)n(C)c1=O | 5% | -16% | -22% | i | -77* | 5%
COc1ccccc1CNc1nc(NCc2ccc(C(C)C)cc2)c2sccc2n1 | / | / | -24% | -8% | ? | ?
CCc1c(C)sc(NC(=O)CN2CCN(C(=O)c3ccco3)CC2)c1C(=O)OC | 3.5µM* | ? | -18% | -8% | -15 | ?
CCc1noc2cc(-c3ccccc3)n(C)c(=O)c12 | / | / | / | / | 18 | /
Cc1ccc(C)c(N2CCN(CCCNC(=O)CCC(=O)N3CCOc4ccc(Cl)cc43)CC2)c1 | / | / | / | / | -83* | /
COc1ccc(C(C(=O)NC(C)(C)C)N(C(=O)CCC(=O)Nc2cc(C)on2)c2cccc(F)c2)cc1 (stereo unspecified) | 16% | ? | -3% | 69% | 4 | 3%
CC(C)(CC(=O)N1CCN(c2ccc(Cl)cc2)CC1)CC1=NS(=O)(=O)c2ccccc2N1 | 11µM* | ? | ? | ? | ? | 0%
O=C(CNc1cccc(S(=O)(=O)N2CCCC2)c1)Nc1ccc(C(F)(F)F)cc1 | ? | ? | -29% | ? | -69* | -27%
CCN(CC)c1ccc(/C=N/NC(=O)c2ccoc2C)c(O)c1 | / | / | ? | 1.1µM* | -100* | -16%
CCOc1cc2[nH]c(=S)n(Cc3ccc(C(=O)NCC(OC)OC)cc3)c(=O)c2cc1OCC | -19% | -20% | / | / | 26 | -6%
O=C(CSc1ncc2c(n1)-c1cc(Cl)ccc1N(Cc1ccccc1)S2(=O)=O)Nc1ccc(F)cc1F | ? | / | -27% | -14% | -98* | ?
COc1cc(C(=O)N/N=C/c2cccc(Oc3ccccc3)c2)ccc1O | -13%[46.1 µM] | -13%[46.1 µM] | -27% | -18% | -78* | -21%
